From PubChem BioAssay (Tox21)
Inconclusive results are not listed. A call without a number means that no potency is given here. The source made the active and inactive calls. Unless noted, the call rests on the fitted dose curve; in most records, active means well fitted curve in the direction sought with a large enough effect in the repeat runs; inconclusive means weak or mixed curves; inactive means no such curve, though single readings can be large; an effect the other way counts as inactive or inconclusive.

Assays:
[1] = qHTS assay to identify aromatase inhibitors - cell viability counter screen (AID 743084);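 further: cells stimulated with testosterone during compound exposure; nearly all actives have a fitted effect of over 55% in size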; further: potency means the concentration at half of the fitted maximal effect
[2] = biological target: Aryl hydrocarbon receptor (Homo sapiens) (UniProt P35869); experiment: qHTS assay to identify small molecule that activate the aryl hydrocarbon receptor (AhR) signaling pathway (AID 743085); further: nearly all actives have a fitted effect of over 15% in size; further: potency means the concentration at half of the fitted maximal effect;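 on activation: HG2L7.5c1 human HepG2 liver cells with stably integrated DRE-driven firefly reporter; series mostly up to about 70 µM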
Chain of Aryl hydrocarbon receptor (Homo sapiens) (P35869 whole entry, looked up): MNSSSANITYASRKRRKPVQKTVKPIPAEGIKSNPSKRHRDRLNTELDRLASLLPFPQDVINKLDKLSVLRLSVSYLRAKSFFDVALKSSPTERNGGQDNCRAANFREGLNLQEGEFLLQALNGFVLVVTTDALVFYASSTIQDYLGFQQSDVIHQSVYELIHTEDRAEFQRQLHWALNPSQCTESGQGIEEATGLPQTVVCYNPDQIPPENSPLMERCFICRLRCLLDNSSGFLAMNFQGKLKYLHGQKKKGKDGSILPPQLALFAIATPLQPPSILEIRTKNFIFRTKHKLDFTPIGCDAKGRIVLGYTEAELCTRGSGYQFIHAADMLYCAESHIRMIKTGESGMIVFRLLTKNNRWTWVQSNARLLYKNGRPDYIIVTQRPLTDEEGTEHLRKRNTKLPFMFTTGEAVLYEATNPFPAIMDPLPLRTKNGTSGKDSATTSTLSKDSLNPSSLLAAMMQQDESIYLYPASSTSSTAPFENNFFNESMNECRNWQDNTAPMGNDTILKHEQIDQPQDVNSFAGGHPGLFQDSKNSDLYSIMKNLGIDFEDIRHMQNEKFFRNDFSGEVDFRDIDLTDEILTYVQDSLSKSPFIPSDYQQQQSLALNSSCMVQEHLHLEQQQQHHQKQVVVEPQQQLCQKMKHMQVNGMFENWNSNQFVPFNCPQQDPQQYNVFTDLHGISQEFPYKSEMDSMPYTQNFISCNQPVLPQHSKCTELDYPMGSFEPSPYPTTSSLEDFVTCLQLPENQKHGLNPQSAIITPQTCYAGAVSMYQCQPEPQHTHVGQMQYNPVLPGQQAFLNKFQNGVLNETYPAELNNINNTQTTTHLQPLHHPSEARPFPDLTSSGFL
Outline: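 HepG2 cells stably carrying a 20-DRE firefly luciferase reporter (HG2L7.5c1) treated with compound for 24 hr at 37C. Luciferase read by ONE-Glo luminescence, with CellTiter-Fluor viability read first.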

[3] = qHTS assay to identify small molecule that activate the aryl hydrocarbon receptor (AhR) signaling pathway - cell viability counter screen (AID 743086);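 further: HepG2 liver cells carrying the AhR DRE luciferase reporter; series mostly up to about 70 µM; nearly all actives have a fitted effect of over 45% in size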
Outline: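 HepG2-AhR-luc (HG2L7.5c1) cells, 4000/well, treated 24 h at 37 C with compound; viability measured as CellTiter-Fluor fluorescence after 30 min in the same wells as the luciferase read.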

[4] = biological target: Peroxisome proliferator-activated receptor gamma (Homo sapiens) (UniProt P37231); experiment: qHTS assay to identify small molecule agonists of the peroxisome proliferator-activated receptor gamma (PPARg) signaling pathway (AID 743094; active means well fitted activation curve with a large enough effect in the signal ratio in the repeat runs, not every such curve was filed as active; the % refers to the signal ratio)
Chain of Peroxisome proliferator-activated receptor gamma (Homo sapiens) (P37231 whole entry, looked up): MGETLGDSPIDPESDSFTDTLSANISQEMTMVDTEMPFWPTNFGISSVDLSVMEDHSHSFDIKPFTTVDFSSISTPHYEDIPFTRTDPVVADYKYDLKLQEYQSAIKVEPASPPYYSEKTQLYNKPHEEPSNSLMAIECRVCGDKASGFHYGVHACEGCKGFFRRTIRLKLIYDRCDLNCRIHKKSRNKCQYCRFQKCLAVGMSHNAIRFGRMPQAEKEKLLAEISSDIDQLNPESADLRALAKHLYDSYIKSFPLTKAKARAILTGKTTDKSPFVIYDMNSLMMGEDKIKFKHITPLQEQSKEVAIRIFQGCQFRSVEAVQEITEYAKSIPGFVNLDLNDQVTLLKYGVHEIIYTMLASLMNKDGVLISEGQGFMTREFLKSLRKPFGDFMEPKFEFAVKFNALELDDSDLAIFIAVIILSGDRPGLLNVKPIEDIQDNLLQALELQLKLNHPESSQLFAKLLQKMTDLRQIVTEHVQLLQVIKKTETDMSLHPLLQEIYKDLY
Outline: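 Agonism was assessed in a beta-lactamase reporter system, HEK293H cells with a stably integrated UAS-bla construct under PPARg control; the 17 h treatment at 37C preceded a 1 h room-temperature FRET substrate read.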

[5] = qHTS assay for small molecule agonists of the antioxidant response element (ARE) signaling pathway (AID 743202; active means well fitted activation curve with a large enough effect in the signal ratio in the repeat runs, not every such curve was filed as active; the % refers to the signal ratio)
Outline: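 HepG2 ARE-bla reporter line, 2,000 cells/well; 5 h preincubation 37 C/5% CO2; compound (DMSO) 16 h 37 C; B/G FRET substrate 2 h RT; fluorescence intensity.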

[6] = qHTS assay for small molecule activators of the heat shock response signaling pathway - cell viability counter screen (AID 743209); further: nearly all actives have a fitted effect of over 50% in size
Outline: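 Compounds dissolved in DMSO were added to overnight-plated HSE-bla HeLa cells and left 5 h at 37 C. Cell viability was quantified by luminescence using CellTiter-Glo.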

[7] = qHTS assay for small molecule activators of the heat shock response signaling pathway (AID 743210; active means well fitted activation curve with a large enough effect in the signal ratio in the repeat runs, with a control signal flat, not every such curve was filed as active; the % refers to the signal ratio;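 further: HeLa cells with beta-lactamase reporter driven by heat shock elements; series mostly up to about 63 µM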)
Outline: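 Beta-lactamase reporter read-out: FRET substrate fluorescence after 2.5 h at RT, following 5 h compound treatment at 37 C of HeLa cells carrying HSE-driven bla reporter; quantitative HTS format.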

[8] = qHTS assay to identify small molecule antagonists of the peroxisome proliferator-activated receptor gamma (PPARg) signaling pathway - cell viability counter screen (AID 743194); further: nearly all actives have a fitted effect of over 55% in size
Outline: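 Cytotoxicity counter screen in PPARg-bla HEK293H cells, same wells as reporter assay. Compounds plus 50 nM rosiglitazone (final) for 17 h at 37 C, then viability read by CellTiter-Glo luminescence.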

[9] = qHTS assay for small molecule agonists of the antioxidant response element (ARE) signaling pathway - cell viability counter screen (AID 743203; calls by dose curve; further: nearly all actives have a fitted effect of over 55% in size)
Outline: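 ATP content via CellTiter-Glo luminescence served as the viability measure. Cells: ARE-bla HepG2, 2,000 per well. Exposure: 16 hrs, 37C/5% CO2.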

[10] = biological target: Peroxisome proliferator-activated receptor gamma (Homo sapiens) (UniProt P37231); experiment: qHTS assay to identify small molecule antagonists of the peroxisome proliferator-activated receptor gamma (PPARg) signaling pathway (AID 743191; calls by dose curve; further: series mostly up to about 63 µM; nearly all actives have a fitted effect of over 30% in size)
Outline: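 GeneBLAzer PPARg UAS-bla HEK293H cells, 5 h post-plating, exposed to compounds 17 h at 37C. LiveBLAzer B/G FRET substrate added for 1 h at room temperature; beta-lactamase reporter read by fluorescence intensity.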

Row | SMILES | Potency [1] | Potency [2] | Potency [3] | Potency [4] | Potency [5] | outcome [6] | outcome [7] | Potency [8] | Potency [9] | Potency [10]
1 | CCCCCCCCCCCCCCCCN | inactive | inactive | inactive | inactive | inactive | inactive | inactive | – | – | –
2 | O=C(O)COCC(=O)O | inactive | inactive | inactive | inactive | inactive | inactive | inactive | inactive | – | –
3 | CCCCOC(=O)C(C)Oc1ccc(Oc2ccc(C(F)(F)F)cn2)cc1 (configuration not stated) | inactive | inactive | inactive | inactive | – | inactive | inactive | inactive | inactive | –
4 | O=C(OCCCCCOC(=O)c1ccccc1)c1ccccc1 | inactive | inactive | inactive | inactive | inactive | inactive | inactive | – | inactive | –
5 | COc1ccc(CN(CCN(C)C)c2ncccn2)cc1 | inactive | inactive | inactive | – | – | inactive | inactive | inactive | inactive | inactive
6 | CC1(C)CC(O)CC(C)(C)N1[O] | inactive | inactive | inactive | – | inactive | inactive | inactive | inactive | – | inactive
7 | CC(Cc1ccccc1)(NC(=O)CN)c1ccccc1 (configuration not stated) | inactive | inactive | inactive | inactive | – | inactive | inactive | inactive | inactive | –
8 | CC(C)(C)c1ccc(CCC=O)cc1 | inactive | inactive | inactive | inactive | inactive | inactive | inactive | inactive | – | –
9 | O=c1[nH][nH]c2ccccc12 | inactive | 62.3 µM (active) | inactive | – | inactive | inactive | inactive | inactive | inactive | –
10 | Cc1ccc2c(Cl)cc(Cl)c(O)c2n1 | 23.7 µM (active) | inactive | inactive | – | inactive | inactive | inactive | inactive | inactive | –
11 | Cc1ccc(NC=O)c(C)c1 | inactive | inactive | inactive | – | inactive | inactive | inactive | inactive | inactive | –
